Where “and” joins values, the source holds several entries; their conditions need not be identical. Identical values can stand only once. Out of some 5,500 compounds screened, about 2,000 (36%) were called active. Another 18% or so got no clear call; they are omitted. No stated cut-off is given here; in the data, active means normalized growth mostly below about 0.91 (no sharp cut-off); inconclusive means no clear call, values can overlap the other calls; inactive means mostly above about 0.92. The list shows a part of the results.
Experiment: chemical genetic growth profiling, strain panel (AID 1159580);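 further: tested at 20 µM; growth read once vehicle control cultures reached saturation at 30 °C; 1 = growth at the plate median or of vehicle wells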
Conditions: growth OD
[1] = S. cerevisiae deletion strains, locus YAL013W, strain DEP1, stronger effect = lower value
[2] = S. cerevisiae deletion strains, locus YBR229C, strain ROT2, stronger effect = lower value
[3] = S. cerevisiae deletion strains, locus YCL061C, strain MRC1, stronger effect = lower value
[4] = S. cerevisiae deletion strains, locus YDL101C, strain DUN1, stronger effect = lower value
[5] = S. cerevisiae deletion strains, locus YDR150W, strain NUM1, stronger effect = lower value
[6] = S. cerevisiae deletion strains, locus YEL061C, strain CIN8, stronger effect = lower value
[7] = S. cerevisiae deletion strains, locus YGR078C, strain PAC10, stronger effect = lower value
[8] = S. cerevisiae deletion strains, locus YHR030C, strain SLT2, stronger effect = lower value
[9] = S. cerevisiae deletion strains, locus YHR087W, strain rtc3, stronger effect = lower value
[10] = S. cerevisiae deletion strains, locus YJR043C, strain POL32, stronger effect = lower value
[11] = S. cerevisiae deletion strains, locus YJR075W, strain HOC1, stronger effect = lower value
[12] = S. cerevisiae deletion strains, locus YLR039C, strain RIC1, stronger effect = lower value
[13] = S. cerevisiae deletion strains, locus YLR058C, strain SHM2 (second series), stronger effect = lower value
[14] = S. cerevisiae deletion strains, locus YLR085C, strain ARP6, stronger effect = lower value
[15] = S. cerevisiae deletion strains, locus YLR262C, strain YPT6, stronger effect = lower value
[16] = S. cerevisiae deletion strains, locus YML094W, strain GIM5, stronger effect = lower value
[17] = S. cerevisiae deletion strains, locus YMR219W, strain ESC1, stronger effect = lower value
[18] = S. cerevisiae deletion strains, locus YMR263W, strain SAP30, stronger effect = lower value
[19] = S. cerevisiae deletion strains, locus YMR307W, strain GAS1, stronger effect = lower value
[20] = S. cerevisiae deletion strains, locus YNL153C, strain GIM3, stronger effect = lower value
[21] = S. cerevisiae deletion strains, locus YNL298W, strain CLA4 (second series), stronger effect = lower value
[22] = S. cerevisiae deletion strains, locus YNL322C, strain KRE1, stronger effect = lower value
[23] = S. cerevisiae deletion strains, locus YNR030W, strain Alg12, stronger effect = lower value
[24] = S. cerevisiae deletion strains, locus YOL006C, strain TOP1, stronger effect = lower value
[25] = S. cerevisiae deletion strains, locus YPL055C, strain LGE1, stronger effect = lower value
[26] = S. cerevisiae deletion strains, locus YPL241C, strain CIN2, stronger effect = lower value
[27] = S. cerevisiae deletion strains, locus YPR135W, strain CTF4, stronger effect = lower value

## CCOC(=O)CSC(=S)NCc1ccc(C)cc1
[1]
  normalized growth: 0.822 (active)
S. cerevisiae deletion strains, locus YAR019C, strain CDC15, stronger effect = lower value
  normalized growth: 0.956 (inactive)
S. cerevisiae deletion strains, locus YBL105C, strain PKC1, stronger effect = lower value
  normalized growth: 0.958 (inactive)
S. cerevisiae deletion strains, locus YBR135W, strain CKS1, stronger effect = lower value
  normalized growth: 0.937 (inactive)
S. cerevisiae deletion strains, locus YBR136W, strain MEC1, stronger effect = lower value
  normalized growth: 0.955 (inactive)
S. cerevisiae deletion strains, locus YBR160W, strain CDC28, stronger effect = lower value
  normalized growth: 0.951 (inactive)
[2]
  normalized growth: 0.866 (active)
[3]
  normalized growth: 0.907 (active)
S. cerevisiae deletion strains, locus YDL017W, strain CDC7, stronger effect = lower value
  normalized growth: 0.959 (inactive)
S. cerevisiae deletion strains, locus YDL028C, strain MPS1, stronger effect = lower value
  normalized growth: 0.947 (inactive)
[4]
  normalized growth: 0.947 (inactive) and 0.839 (active)
S. cerevisiae deletion strains, locus YDL108W, strain KIN28, stronger effect = lower value
  normalized growth: 0.956 (inactive)
S. cerevisiae deletion strains, locus YDL132W, strain cdc53, stronger effect = lower value
  normalized growth: 0.928 (inactive)
S. cerevisiae deletion strains, locus YDL134C, strain PPH21, stronger effect = lower value
  normalized growth: 0.0516 (active)
S. cerevisiae deletion strains, locus YDL214C, strain PRR2, stronger effect = lower value
  normalized growth: 0.95 (inactive)
S. cerevisiae deletion strains, locus YDR052C, strain DBF4, stronger effect = lower value
  normalized growth: 0.972 (inactive)
S. cerevisiae deletion strains, locus YDR054C, strain cdc34, stronger effect = lower value
  normalized growth: 0.93 (inactive)
[5]
  normalized growth: 0.787 (active)
S. cerevisiae deletion strains, locus YDR226W, strain ADK1, stronger effect = lower value
  normalized growth: 0.946 (inactive)
S. cerevisiae deletion strains, locus YDR477W, strain SNF1, stronger effect = lower value
  normalized growth: 0.949 (inactive)
[6]
  normalized growth: 0.216 (active)
S. cerevisiae deletion strains, locus YER123W, strain YCK3, stronger effect = lower value
  normalized growth: 0.933 (inactive)
S. cerevisiae deletion strains, locus YER133W, strain GLC7, stronger effect = lower value
  normalized growth: 0.953 (inactive)
S. cerevisiae deletion strains, locus YFL009W, strain cdc4, stronger effect = lower value
  normalized growth: 0.944 (inactive)
S. cerevisiae deletion strains, locus YFL029C, strain CAK1, stronger effect = lower value
  normalized growth: 0.958 (inactive)
S. cerevisiae deletion strains, locus YFR003C, strain YPI1, stronger effect = lower value
  normalized growth: 0.957 (inactive)
S. cerevisiae deletion strains, locus YFR019W, strain FAB1, stronger effect = lower value
  normalized growth: 0.957 (inactive)
S. cerevisiae deletion strains, locus YFR028C, strain CDC14, stronger effect = lower value
  normalized growth: 0.947 (inactive)
S. cerevisiae deletion strains, locus YGR040W, strain KSS1, stronger effect = lower value
  normalized growth: 0.946 (inactive)
S. cerevisiae deletion strains, locus YGR052W, strain FMP48, stronger effect = lower value
  normalized growth: 1.01 (inactive)
[7]
  normalized growth: 0.766 (active)
S. cerevisiae deletion strains, locus YGR092W, strain DBF2, stronger effect = lower value
  normalized growth: 0.937 (inactive)
[8]
  normalized growth: 0.0833 (active) and 0.84 (active)
S. cerevisiae deletion strains, locus YHR079C, strain IRE1, stronger effect = lower value
  normalized growth: 0.93 (inactive)
S. cerevisiae deletion strains, locus YHR082C, strain KSP1, stronger effect = lower value
  normalized growth: 0.964 (inactive)
[9]
  normalized growth: 0.86 (active)
S. cerevisiae deletion strains, locus YHR205W, strain SCH9, stronger effect = lower value
  normalized growth: 0.872 (inactive)
S. cerevisiae deletion strains, locus YIL147C, strain SLN1, stronger effect = lower value
  normalized growth: 0.951 (inactive)
S. cerevisiae deletion strains, locus YJL095W, strain BCK1, stronger effect = lower value
  normalized growth: 0.879 (inactive)
S. cerevisiae deletion strains, locus YJL128C, strain PBS2, stronger effect = lower value
  normalized growth: 0.954 (inactive)
S. cerevisiae deletion strains, locus YJL157C, strain FAR1, stronger effect = lower value
  normalized growth: 0.963 (inactive)
S. cerevisiae deletion strains, locus YJL187C, strain SWE1, stronger effect = lower value
  normalized growth: 0.958 (inactive)
S. cerevisiae deletion strains, locus YJR016C, strain ILV3, stronger effect = lower value
  normalized growth: 0.954 (inactive)
[10]
  normalized growth: 0.812 (active)
S. cerevisiae deletion strains, locus YJR066W, strain TOR1 (second series), stronger effect = lower value
  normalized growth: 0.989 (inactive)
S. cerevisiae deletion strains, locus YJR066W, strain TOR1, stronger effect = lower value
  normalized growth: 0.957 (inactive)
[11]
  normalized growth: 0.82 (active)
S. cerevisiae deletion strains, locus YKL048C, strain ELM1, stronger effect = lower value
  normalized growth: 0.944 (inactive)
S. cerevisiae deletion strains, locus YKL067W, strain YNK1, stronger effect = lower value
  normalized growth: 0.95 (inactive)
S. cerevisiae deletion strains, locus YKL101W, strain HSL1, stronger effect = lower value
  normalized growth: 0.955 (inactive)
S. cerevisiae deletion strains, locus YKL193C, strain SDS22, stronger effect = lower value
  normalized growth: 0.948 (inactive)
S. cerevisiae deletion strains, locus YKL203C, strain TOR2, stronger effect = lower value
  normalized growth: 1 (inactive)
[12]
  normalized growth: 0.172 (active)
[13]
  normalized growth: 0.909 (active)
[14]
  normalized growth: 0.0735 (active)
S. cerevisiae deletion strains, locus YLR113W, strain HOG1, stronger effect = lower value
  normalized growth: 0.76 (active)
S. cerevisiae deletion strains, locus YLR133W, strain CKI1, stronger effect = lower value
  normalized growth: 0.959 (inactive)
[15]
  normalized growth: 0.111 (active)
S. cerevisiae deletion strains, locus YLR403W, strain SFP1, stronger effect = lower value
  normalized growth: 0.967 (inactive)
S. cerevisiae deletion strains, locus YML070W, strain DAK1, stronger effect = lower value
  normalized growth: 0.949 (inactive)
[16]
  normalized growth: 0.493 (active)
S. cerevisiae deletion strains, locus YMR001C, strain CDC5, stronger effect = lower value
  normalized growth: 0.946 (inactive)
S. cerevisiae deletion strains, locus YMR205C, strain PFK2 (second series), stronger effect = lower value
  normalized growth: 0.965 (inactive)
[17]
  normalized growth: 0.909 (active)
[18]
  normalized growth: 0.853 (active)
S. cerevisiae deletion strains, locus YMR277W, strain FCP1, stronger effect = lower value
  normalized growth: 0.957 (inactive)
[19]
  normalized growth: 0.109 (active)
S. cerevisiae deletion strains, locus YNL006W, strain LST8, stronger effect = lower value
  normalized growth: 0.959 (inactive)
S. cerevisiae deletion strains, locus YNL020C, strain ARK1, stronger effect = lower value
  normalized growth: 0.948 (inactive)
[20]
  normalized growth: 0.665 (active)
S. cerevisiae deletion strains, locus YNL161W, strain CBK1, stronger effect = lower value
  normalized growth: 0.953 (inactive)
S. cerevisiae deletion strains, locus YNL183C, strain NPR1, stronger effect = lower value
  normalized growth: 0.912 (inactive)
S. cerevisiae deletion strains, locus YNL207W, strain RIO2, stronger effect = lower value
  normalized growth: 0.953 (inactive)
S. cerevisiae deletion strains, locus YNL222W, strain SSU72, stronger effect = lower value
  normalized growth: 0.956 (inactive)
[21]
  normalized growth: 0.0782 (active)
S. cerevisiae deletion strains, locus YNL307C, strain MCK1 (second series), stronger effect = lower value
  normalized growth: 0.928 (inactive)
[22]
  normalized growth: 0.925 (active)
[23]
  normalized growth: 0.0728 (active)
[24]
  normalized growth: 0.107 (active)
S. cerevisiae deletion strains, locus YOL078W, strain AVO1, stronger effect = lower value
  normalized growth: 0.948 (inactive)
S. cerevisiae deletion strains, locus YOL136C, strain PFK27, stronger effect = lower value
  normalized growth: 0.946 (inactive)
S. cerevisiae deletion strains, locus YOR061W, strain CKA2, stronger effect = lower value
  normalized growth: 0.965 (inactive)
S. cerevisiae deletion strains, locus YOR119C, strain RIO1, stronger effect = lower value
  normalized growth: 1.01 (inactive)
S. cerevisiae deletion strains, locus YOR231W, strain MKK1, stronger effect = lower value
  normalized growth: 0.914 (inactive)
S. cerevisiae deletion strains, locus YOR329C, strain SCD5, stronger effect = lower value
  normalized growth: 0.952 (inactive)
S. cerevisiae deletion strains, locus YPL031C, strain PHO85, stronger effect = lower value
  normalized growth: 0.944 (inactive)
[25]
  normalized growth: 0.618 (active)
S. cerevisiae deletion strains, locus YPL153C, strain RAD53, stronger effect = lower value
  normalized growth: 0.954 (inactive)
S. cerevisiae deletion strains, locus YPL204W, strain HRR25, stronger effect = lower value
  normalized growth: 0.943 (inactive)
S. cerevisiae deletion strains, locus YPL209C, strain IPL1, stronger effect = lower value
  normalized growth: 0.953 (inactive)
[26]
  normalized growth: 0.0682 (active)
S. cerevisiae deletion strains, locus YPL256C, strain CLN2, stronger effect = lower value
  normalized growth: 0.825 (active)
S. cerevisiae deletion strains, locus YPR025C, strain CCL1, stronger effect = lower value
  normalized growth: 0.943 (inactive)
S. cerevisiae deletion strains, locus YPR106W, strain ISR1, stronger effect = lower value
  normalized growth: 0.951 (inactive)
S. cerevisiae deletion strains, locus YPR111W, strain DBF20, stronger effect = lower value
  normalized growth: 0.931 (inactive)
[27]
  normalized growth: 0.148 (active)
S. cerevisiae deletion strains, strain NNK1, stronger effect = lower value
  normalized growth: 0.948 (inactive)
S. cerevisiae deletion strains, strain TSCII, stronger effect = lower value
  normalized growth: 0.949 (inactive)

## CCOC(=O)C1CCN(C(=S)Nc2ccccc2C(F)(F)F)CC1
[1]
  normalized growth: 1 (inactive)
[2]
  normalized growth: 1 (inactive)
[3]
  normalized growth: 1.02 (inactive)
[4]
  normalized growth: 1.01 (inactive)
[5]
  normalized growth: 0.994 (inactive)
[6]
  normalized growth: 0.998 (inactive)
[7]
  normalized growth: 1.01 (inactive)
[8]
  normalized growth: 0.99 (inactive)
[9]
  normalized growth: 1.02 (inactive)
[10]
  normalized growth: 1 (inactive)
[11]
  normalized growth: 0.982 (inactive)
S. cerevisiae deletion strains, locus YKL190W, strain CNB1, stronger effect = lower value
  normalized growth: 0.994 (inactive)
[12]
  normalized growth: 0.866 (inactive)
[13]
  normalized growth: 0.996 (inactive)
[14]
  normalized growth: 0.983 (inactive)
[15]
  normalized growth: 0.868 (inactive)
[16]
  normalized growth: 1.08 (inactive)
[17]
  normalized growth: 1 (inactive)
[18]
  normalized growth: 1.01 (inactive)
[19]
  normalized growth: 0.913 (inactive)
[20]
  normalized growth: 1.01 (inactive)
[21]
  normalized growth: 0.973 (inactive)
[22]
  normalized growth: 1.01 (inactive)
[23]
  normalized growth: 0.978 (inactive)
[24]
  normalized growth: 1.04 (inactive)
[25]
  normalized growth: 1.03 (inactive)
[26]
  normalized growth: 1.01 (inactive)
[27]
  normalized growth: 0.982 (inactive)
S. cerevisiae strains, strain wild type, stronger effect = lower value
  normalized growth: 1.01 (inactive)

From PubChem BioAssay AID1159580 (chemical genetic matrix, 2015)
